FLuc counter = inhibits or activates purified firefly luciferase, miR-21 counter-screen; 360,000 tested, 6.9% active; purified FLuc, Km substrates, luminescence inhibition; AID 588342; Potency, µM (series often up to 57.5 µM), inactives show at the top dose activity change, negative = inhibition, most hits filed as inhibitors; P08659;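 also: plate controls were vehicle for no effect and reference inhibitor for full effect; nearly all actives have a fitted effect of over 55% in size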
Target sequence (P08659 whole entry, looked up): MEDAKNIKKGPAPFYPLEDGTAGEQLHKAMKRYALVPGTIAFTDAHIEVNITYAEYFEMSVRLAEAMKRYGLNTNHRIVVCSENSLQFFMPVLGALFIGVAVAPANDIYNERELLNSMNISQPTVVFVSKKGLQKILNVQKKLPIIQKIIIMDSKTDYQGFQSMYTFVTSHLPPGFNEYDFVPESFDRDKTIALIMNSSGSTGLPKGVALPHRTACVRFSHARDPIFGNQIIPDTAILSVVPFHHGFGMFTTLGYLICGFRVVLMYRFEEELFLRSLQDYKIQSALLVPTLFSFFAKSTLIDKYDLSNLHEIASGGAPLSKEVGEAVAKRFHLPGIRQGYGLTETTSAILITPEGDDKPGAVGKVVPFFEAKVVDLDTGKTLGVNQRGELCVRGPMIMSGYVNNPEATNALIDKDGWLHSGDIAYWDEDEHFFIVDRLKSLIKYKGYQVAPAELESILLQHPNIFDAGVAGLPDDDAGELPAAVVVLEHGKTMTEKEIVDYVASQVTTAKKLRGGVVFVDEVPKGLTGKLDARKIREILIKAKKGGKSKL
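Purified P. pyralis luciferase (10nM final) with 10uM D-luciferin and 10uM ATP (Km levels) in 50mM Tris acetate pH 7.5, 10mM Mg acetate, 0.01% Tween-20, 0.05% BSA; qHTS 6-point titration, ~60 µM downward; luminescence read.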
ELG1 repair inh = inhibitors of ELG1-dependent DNA repair in HEK293T cells | 330,000 tested, 2.3% active | Potency, µM (doses to about 46.1 µM), for inactives: at the top dose activity change, negative = inhibition, hits mostly inhibitors | HEK293T ELG1-luciferase reporter, luminescence, 16 h; DNA damage induced by 5-fluorouridine; also: % is scaled to controls: 0 for no effect and ±100 for the full control effect; nearly all actives have a fitted effect of over 55% in size
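Quantitative HTS, concentration-response format. 2,000 cells/well co-treated with 5-fluorouridine and compound, 16 hr in 5% CO2 at 37 °C; ONE-Glo luminescence read after 30 min.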
Rab9 prom act = Rab9 promoter activation; Huh7 Rab9 promoter-luciferase reporter, luminescence, 24 h; Potency, µM (highest dose often 9.22 µM), inactives show at the top dose activation, negative = inhibition, usual class: activators; 320,000 tested, 2.8% active; AID 485297; also: % of control where 0% means no effect; nearly all actives have a fitted effect of over 60% in size
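Cells were plated at 1500 per well in reduced-serum medium with 10% FBS and left 2 h. Compound in DMSO was then added for 24 h at 37 °C. Reporter signal was read by luminescence after 10 min with luciferase detection reagent.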
SMN2 splice up = enhancers of SMN2 splice variant expression; HEK293 SMN2-luciferase splicing reporter, luminescence, 30-36 h; Potency, µM (doses to about 46.1 µM), for the others: at the highest dose activity change, positive = activation, actives largely listed as activators; 210,000 tested, 2.8% active; AID 1458; also: % of control where 0% means no effect; nearly all actives have a fitted effect of over 55% in size
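HEK293 cells carry an SMN2 […]–luciferase reporter in which exon 7 inclusion puts luciferase in frame. Cells were plated 10-12 h before compound addition, then incubated 30-36 h at 37C. ONE-Glo luminescence was read; sodium butyrate at 4.5 mM final served as control.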
NPC1 promoter act = NPC1 promoter activation; Huh7 NPC1 promoter luciferase reporter, 24 h; Potency, µM (highest dose often 9.22 µM), for inactives: at the top dose activation, actives largely listed as activators; 320,000 tested, 2.4% active; AID 485313; also: % of control where 0% means no effect; nearly all actives have a fitted effect of over 60% in size
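Huh7 reporter cells (NPC1 promoter driving luciferase) are dosed with compound for 24 h at 37 °C, 5% CO2; luciferase detection reagent is then added and luminescence measured after 10 min at ambient temperature.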
ELG1 genotox = inducers of genotoxicity in HEK293T ELG1-luciferase cells | HEK293T ELG1-luciferase reporter, luminescence, 16 h | Potency, µM (top dose mostly 46 µM), for the others: at the highest dose activity change, positive = activation, usual class: activators | 330,000 tested, 1.3% active; also: % of control where 0% means no effect; nearly all actives have a fitted effect of over 60% in size
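HEK293T cells expressing luciferase-tagged ELG1 were treated with compound or DMSO for 16 hr at 37°C. Luciferase activity was then read after 30 min with ONE-Glo at room temperature; rising signal flags genetic stress.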
* marks the source's active call; other numbers are inactive results; ? = inconclusive; / = no result given; [ ] = another dose, or the depositor's remark. Hits are enriched below; roughly 9.2% of the tested compounds scored in any of these assays. Calls follow the shape of the dose curve; as a rule, active = well fitted curve in the direction sought with a large enough effect; inconclusive = small, poorly fitted or top-dose-only effect, or another doubt; inactive = no such curve, though single readings can be large; an effect the other way counts as inactive or inconclusive. Potency is read from the fitted curve at half-maximal effect.

SMILES	FLuc counter	ELG1 repair inh	Rab9 prom act	SMN2 splice up	NPC1 promoter act	ELG1 genotox
O=C(Cn1cnc2c(NCc3ccccc3)ncnc21)NCC1CCCO1 (stereo not given)	/	23%	/	/	/	-2%
Cc1ccc2c(c1)cc(CN(Cc1ccco1)C(=O)COc1ccccc1)c1nnnn12	-1%	21µM*	10%	-12%	7%	-16%
CC1(C)Cc2c(c(-c3ccco3)nc3sc4c(NCCCO)ncnc4c23)CO1	-12%	13µM*	-11%	/	-2%	0%
COc1ccc(CCNC(=O)c2cccs2)cc1	?	?	28%	/	29%	5%
CCN(CC)S(=O)(=O)c1cccc(-c2nnc(SCc3nc4ccccc4s3)o2)c1	15µM*	?	?	-45%	14%	3%
O=C(c1cc2c(s1)CCCC2)n1cccn1	21µM*	16%	-6%	-1%	-1%	5%
Cc1cc(C)c2nc(N3CCC(C(=O)N4CCN(C(=O)c5ccco5)CC4)CC3)sc2c1	?	16µM*	-4%	-14%	0%	-17%
CC1CCCN(S(=O)(=O)c2ccc3c(c2)c(=O)nc2ccccn23)C1 (stereo not given)	2%	?	-2%	/	0%	-4%
CCc1ccc(-c2nc(SCC(=O)NCC3CCCO3)c(-c3ccc(F)cc3)[nH]2)cc1 (stereo not given)	-3%	/	/	12%	/	/
COc1cc(/C=N/NC(=S)NCCc2ccccc2)cc(OC)c1OC	27µM*	?	-3%	/	-1%	4%
CC1CCN(C(=O)Nc2cccc(NC(=O)N3CCC(C)CC3)c2)CC1	15µM*	-21%	0%	5%	10%	2%
CC1CCCN(c2nc3c(-c4ccc(Cl)cc4)nnn3c3ccccc23)C1 (stereo not given)	2%	/	/	9%	/	/
N#CC(C#N)=C1C=CC=CN1/C(=C\c1ccccc1)C(=O)c1cccs1	19µM*	-14%	1%	8%	-3%	-3%
COc1cc(/C=C/C(=O)N2CCN(Cc3ccccc3)CC2)cc(OC)c1OC	-3%	-25%	-5%	/	-5%	0%
Cc1cc(=O)[nH]c(SCC(=O)Nc2nnc(SCc3ccccc3)s2)n1	13µM*	-2%	-1%	-26%	-6%	-7%
Cc1ccc(Nc2nnc(SCC(=O)NC(Cc3c[nH]c4ccccc34)C(=O)O)s2)cc1 (stereo not given)	19µM*	18%	-3%	7%	-2%	4%
O=C(NCc1cccnc1)c1cccc(S(=O)(=O)NCc2ccccc2)c1	-1%	-4%	0%	/	-1%	0%
Cc1cccn2c(=O)c3cc(C(=O)NC(C)(C)C)n(C)c3nc12	-1%	/	/	/	/	/
O=C(N/N=C/C(Br)=C\c1ccccc1)c1cccs1	2.1µM*	?	1.6µM*	/	2.2µM*	?
Cc1ccc(S(=O)(=O)c2cc3c(=O)n4ccccc4nc3n(C3CCCCC3)c2=N)cc1	3%	-1%	0%	/	-3%	-3%
COc1ccc(CCC(=O)Nc2cc(S(=O)(=O)N3CCOCC3)ccc2OC(C)C)cc1	7%	0%	2%	/	0%	-1%
Cc1nn(-c2ccccc2)c2c1C(c1ccc([N+](=O)[O-])cc1)N1C(=N2)C(=O)Nc2ccccc21 (stereo not given)	-2%	23µM*	0%	-31%	-2%	-8%
COc1ccc(CCN2C(=S)NC3CC2(C)Oc2ccc([N+](=O)[O-])cc23)cc1OC (stereo not given)	-1%	26µM*	2%	-33%	-8%	-9%
C/C(=N\NC(=O)c1ccccn1)C12CC3CC(CC(C3)C1)C2	15µM*	?	?	9%	29%	10%
Nc1nc(N)nc(-c2ccc(Cl)cc2)n1	15µM*	?	?	25%	?	?
SMILES	FLuc counter	ELG1 repair inh	Rab9 prom act	SMN2 splice up	NPC1 promoter act	ELG1 genotox
CN(C)CCSCCO	/	/	/	-8%[9.22 µM]	/	/
Oc1c(Cl)cc(Cl)cc1CNc1ccc(Br)cn1	?	?	4%	-7%	0%	?
COc1ccc(C2/C=C\CN(C(=O)C3CCCC3)CC(=O)N2Cc2ccc(F)cc2)cc1 (stereo not given)	0%	2%	-1%	/	-1%	1%
O=C(/C=C/c1ccc2c(c1)OCO2)N1CCN(c2n[nH]c(=O)[nH]c2=O)CC1	21µM*	4%	-2%	/	-4%	2%
CC(C)NC(=O)c1ccc(-n2nc(C(F)(F)F)c3c2CCCC3)cc1	-1%	3%	0%	-12%	0%	-7%
CN(C)CC(C)(C)CN1c2ccccc2Sc2ccccc21	/	/	/	-7%[9.22 µM]	/	/
O=C(CCC1COc2ccccc2O1)NCC1COc2ccccc2O1 (stereo not given)	0%	4%	-1%	-18%	-3%	-1%
O=C(Nc1cccc(C(F)(F)F)c1)C1CCCO1 (stereo not given)	-3%	5%	0%	4%	-3%	1%
CCS(=O)(=O)N1CC(=O)N(c2ccc(C)c(C)c2)C(C)(C(=O)NC2CCCCC2)C1 (stereo not given)	-2%	/	/	/	/	/
Cc1cc(C)c2nc(C)cc(N/N=C/c3ccc(O)cc3)c2c1	13µM*	-14%	-5%	/	-20%	?
Cc1sc(NC(=O)/C=C/c2ccco2)c(C(=O)O)c1C	5.4µM*	?	?	/	?	?
C/C=C\C=C\C(=O)N1CC2(CC(c3cccc(NC(=O)CC)c3)=NO2)C[C@H]1C(N)=O (stereo not given in full)	-11%	22%	-6%	/	1%	4%
COc1ccc(C(=O)Nc2cc(OC)ccc2OC)cc1	24µM*	?	17%	-2%	-2%	3%
CCCN1C(=O)S/C(=C/c2ccc(N3CCOCC3)o2)C1=O	?	?	?	/	25%	?
Cc1csc(NC(=O)c2cc(C)on2)n1	11µM*	?	2.2µM*	/	2.2µM*	?
COc1cccc2cc(C(=O)NCc3ccco3)c(=Nc3ccc(C(=O)O)cc3)oc12	?	?	1%	-51%	12%	21µM*
Cc1ccc(-n2ncc3c(NCc4ccccc4)ncnc32)cc1	-19%	?	?	/	3.5µM*	4.6µM*
CCOc1cc(C(=O)OCC(=O)Nc2ccc(F)cc2Cl)ccc1OCC(=O)N1CCOCC1	-1%	-26%	-3%	/	0%	0%
C=CCN1C=CC(=C/C=C(/C#N)C(=O)OCC)C=C1	2.4µM*	?	2µM*	1.4µM*	2.5µM*	7.3µM*
CCOc1cccc(/C=C/c2cc(C(=O)O)c3ccccc3n2)c1OC	1.1µM*	?	4.5µM*	/	2µM*	?
Cc1nc2ccc(C(=O)Nc3ccccc3Cl)cc2s1	17µM*	?	1.1µM*	/	2.5µM*	?
COCCn1c(/C=C/c2ccccc2)nc2ccccc21	1.7µM*	?	2µM*	11µM*	2.2µM*	?
COc1cc(S(=O)(=O)NCCc2c(C)[nH]c3ccccc23)c(C)cc1C	1%	/	/	-4%	/	/
